Test results as given in publication PMC5540273 (PLoS ONE, 2017).

What was measured:
BIKE = system: T1, BIKE
T1 construct: gene BMP2K

BRK = system: T2, BRK
T2 construct: gene PTK6
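Also: kd values determined as follow-up on hits from a single-replicate KINOMEscan panel screen.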

**Q.** `O=S(=O)(c1ccc(-c2ccnc3[nH]ccc23)cc1)N1CCCC1` [GSK846226] was tested. Which Kd (BIKE) did it give?
**A.** 7.2 µM

**Q.** `Cc1ccc(NC(=O)Nc2cccc(C(F)(F)F)c2)cc1` [GSK955403] was tested. Which Kd (BMPR1A) did it give?
**A.** > 10 µM

**Q.** Which Kd (BMPR2) does the source give for `O=C1NC(=O)C(N2CCc3ccccc32)=C1c1ccccc1Cl` [SB-373598] here?
**A.** > 10 µM

**Q.** Which Kd (BMX) does the source give for `NC(=O)c1nnc2ccccc2c1N` here?
**A.** > 10 µM

**Q.** With `O=C(O)COc1ncnc2cc(-c3ccc4[nH]ncc4c3)sc12` as the compound, how does the Kd (BRK) read?
**A.** > 10000 nM

**Q.** Which Kd (BRK) does the source give for `Cc1c(O)cccc1Nc1ccnc2ccc(C(F)(F)F)cc12.Cl` [GW466413] here?
**A.** 190 nM

**Q.** `CN(C)CCN(C)C(=O)c1cc(-c2ccncc2)c(-c2ccc(Cl)c(O)c2)o1.Cl.Cl` [SB-710397] was tested. Which Kd (BUB1) did it give?
**A.** 390 nM

**Q.** For `Cl.Oc1ccc(-c2nc(-c3ccccc3)[nH]c2-c2ccncc2)cc1` [SB-428218], which Kd (BUB1) is on record?
**A.** 560 nM
